Compounds with a hit are over-represented: about 4.6% of the library has one in this group of screens.
tim10-1 inh: growth inhibitors of tim10-1 mutant yeast, primary screen, luminescence, uHTS. S. cerevisiae tim10-1 ts strain growth, BacTiter-Glo, 24 h. inhibition, % at 20 µM. 330,000 compounds, 2.2% hits. AID 463190, 2010;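 active = inhibition of at least 40%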;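 note: mutant grown at 25 °C; 0% = DMSO wells with yeast and 100% = wells holding no yeast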
tim23-1 inh: growth inhibitors of tim23-1 mutant yeast, primary screen, luminescence, uHTS | 330,000 compounds, 1.3% hits | inhibition, % at 20 µM | S. cerevisiae tim23-1 growth, BacTiter-Glo luminescence, 24 h;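 active = growth inhibition of the mutant yeast at or above 50%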;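 note: temperature-sensitive mutant grown at 25 °C; plate controls were DMSO-treated mutant yeast for no effect and medium wells lacking yeast for full effect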
NALP3 yeast inh: NALP3 inflammasome inhibitors in reconstituted yeast, primary screen, luminescence, uHTS | Yeast reconstituted NLRP3/ASC/caspase-1, beta-gal luminescence, 24 h | inhibition, % at 10 µM | 330,000 compounds, 0.39% hits;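 active = inhibition of 50% or more; inactive = inhibition below 50%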;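 note: plate controls were induced DMSO wells for no effect and uninduced yeast grown without galactose for full effect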
SKKanGAS inh: S. pyogenes SKKanGAS growth inhibitors in kanamycin, primary screen, streptokinase expression inhibitor project, SKKanGAS strain, BacTiter-Glo luminescence; 6 h; 300,000 compounds, 1.3% hits; inhibition, % at 7.5 µM; AID 1662, 2009;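 active = mean replicate score, as percent of positive control median, at least 50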;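 note: strain carries kanamycin resistance gene driven by streptokinase promoter and grows in 40 µg/ml kanamycin; loss of luminescence reflects streptokinase promoter inhibition or plain growth inhibition; 0% = median of DMSO wells and 100% = positive control at its reference dose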
TIM10 inh: growth inhibitors of isogenic TIM10 control yeast, primary screen, counter-screen for tim10-1 yeast inhibitor project, luminescence, uHTS. S. cerevisiae TIM10 strain growth, BacTiter-Glo luminescence, 24 h. inhibition, % at 10 µM. 330,000 compounds, 1.4% hits. AID 463195, 2010;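 active = inhibition of 40% or more at the single tested concentration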;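 note: wild-type TIM10 isogenic control strain grown at permissive 25 °C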
tim10-1 confirm: growth inhibitors of tim10-1 mutant yeast, confirmation, single concentration, luminescence, S. cerevisiae. shares compounds with tim10-1 inh. S. cerevisiae tim10-1 ts strain growth, BacTiter-Glo, 24 h. inhibition, % at 20 µM. 7,400 compounds, 56% hits;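 active = inhibition of yeast growth at or above a set limit in either of two repeat tests at 20 µM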;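 note: tim10-1 mutant grown at permissive 25 °C to find synthetic lethal compounds; 0% = DMSO yeast wells and 100% = medium wells without yeast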
TIM10 conf: growth inhibitors of wild-type TIM10 yeast, confirmation, counter-screen for tim10-1 synthetic lethality project, single concentration, luminescence, S. cerevisiae; AID 463215, 2010; inhibition, % at 10 µM; shares compounds with TIM10 inh; S. cerevisiae tim10 strain growth, BacTiter-Glo luminescence, 24 h; 4,600 compounds, 63% hits;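 active = inhibition of yeast growth at or above a set limit in either of two replicates at 10 µM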;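 note: this counterscreen used the strain with wild-type TIM10; 0% = yeast with DMSO and 100% = medium wells lacking yeast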
tim23-1 confirm: tim23-1 mutant yeast growth inhibitors, confirmation, luminescence, single concentration. shares compounds with tim23-1 inh. S. cerevisiae tim23-1 growth, BacTiter-Glo luminescence, 24 h. inhibition, % at 20 µM. 4,400 compounds, 83% hits. AID 463218, 2010;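 active = inhibition above about 39% in either of two replicate wells at 20 µM, limit read from the data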;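 note: temperature-sensitive tim23-1 mutant grown at 25 °C; 0% = DMSO wells with yeast and 100% = medium wells without yeast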
An asterisk follows results filed as active; . = not tested or not shown.

SMILES	tim10-1 inh	tim23-1 inh	NALP3 yeast inh	SKKanGAS inh	TIM10 inh	tim10-1 confirm	TIM10 conf	tim23-1 confirm
Cc1ccc(Oc2nnc(-c3cccs3)c3ccccc23)cc1	14.4	14.5	5.1	3.1	-5.2	.	.	.
CCOC(=O)c1[nH]cnc1C(=O)Nc1ccccc1OC	15.3	-1.0	-3.4	10.1	-14.9	.	.	.
Cc1nc2ccccn2c1C(=O)N/N=C/c1cc(C)n(-c2ccc(Br)cc2)c1C	43.9*	59.9*	-2.5	22.9	30.6	22.4	.	41.2*
CCCn1c(SC(C)C(=O)N2CCOCC2)nc2ccc(Br)cc2c1=O (centres undefined)	-24.4	0.5	12.5	-6.3	-12.0	.	.	.
O=C(Nc1nc2c(Br)cccc2s1)C1CC1	46.2*	79.8*	-0.6	-0.6	19.9	36.4*	.	75.7*
Cc1ccc(C2CC(c3cccs3)=NN2C(=O)CSC2=NN3CCCC(=O)N=C3S2)cc1 (centres undefined)	50.5*	56.8*	10.3	12.5	44.5*	43.8*	39.9*	60.0*
Cc1ccc(Oc2nc3c(c(=O)n(C)c(=O)n3C)n2C)cc1C	7.8	16.9	18.2	23.9	-3.0	.	.	.
O=C1c2ccccc2C(=O)c2c1oc(C(F)(F)F)c2C(=O)c1ccccc1	80.1*	80.1*	3.7	106.0*	77.8*	72.5*	92.5*	76.2*
O=C(c1cccs1)N(C(=O)c1cccs1)c1ccc(Br)cn1	41.6*	75.3*	36.5	13.2	63.3*	30.9*	50.2*	62.0*
C/C(=N\Nc1nc(C)cc(-c2ccccc2)n1)c1ccc(C)o1	49.1*	52.4*	10.9	2.5	44.8*	32.5*	8.4	48.7*
O=[N+]([O-])c1ccc(C=Nc2ccc(Cl)c([N+](=O)[O-])c2)s1	65.0*	51.3*	9.2	.	85.4*	71.1*	88.0*	77.3*
Cc1ccc(CS(=O)(=O)c2ccc(C(=O)N3CCCCC3)cc2[N+](=O)[O-])cc1	23.9	24.3	24.4	-2.1	19.2	.	.	.
Cc1ccc(-n2cnc3scc(-c4cccs4)c3c2=O)cc1	41.5*	50.1*	15.3	2.8	30.9	45.5*	.	57.5*
COc1ccc(/C=N/NC(=O)C(=O)/C=C2\NC3(CCCC3)Cc3ccccc32)cc1	42.2*	53.9*	9.0	11.3	36.9	31.2*	.	36.0
CCN(CC)Cc1nc2c(c(=O)[nH]1)C1(CCCCC1)Cc1ccccc1-2	41.4*	50.2*	-22.6	1.6	50.4*	41.1*	46.9*	40.0*
COc1cccc(CSc2nc3ccccc3cc2C=O)c1	49.4*	71.2*	41.4	13.2	46.2*	44.1*	53.0*	77.7*
COc1ccc(NC(=S)Nc2cc(C)[nH]n2)cc1Cl	15.8	-12.4	5.5	-12.0	-3.3	.	.	.
CC1CCCC(NC(=O)COC(=O)Cc2ccc(Cl)cc2)C1C (centres undefined)	6.6	28.9	1.4	.	4.2	.	.	.
CCOC(=O)[C@@H]1[C@H]2COc3cc(OC)ccc3[C@@H]2N2C(=O)N(c3ccc(C(F)(F)F)cc3)C(=O)[C@@]12C	11.7	25.4	11.8	15.4	18.9	.	.	.
Cc1occc1C(=O)O/N=C(\N)c1ccc(Cl)cc1	65.6*	82.3*	33.1	-2.3	47.2*	24.4	38.4*	76.5*
C=CCN(c1ccccc1C(=O)NCC(=O)O)S(=O)(=O)c1ccccc1C	3.6	11.6	10.2	2.8	10.0	.	.	.
Cc1csc(NC(=O)C2CCCN(S(=O)(=O)c3ccc(Br)s3)C2)n1 (centres undefined)	46.2*	55.0*	6.4	10.9	1.6	37.9*	.	50.7*
COc1ccc(C(=O)c2coc3c2C(=O)C(=O)c2ccccc2-3)cc1	94.5*	85.2*	24.6	57.8*	94.4*	92.9*	96.5*	92.7*
COc1cccc(-c2nc(NC(C)C)c3ccccc3n2)c1O	56.9*	54.8*	7.2	4.9	26.6	45.3*	.	51.5*
